Data published in PubChem BioAssay (EPA / NIEHS).
Inconclusive results are not listed. Some compounds were tested as several samples or in several runs, with calls that do not always agree. The source made the active and inactive calls. The calls were made as follows: active = hit-call score of the fitted dose curve at least 0.9, where 1 is the maximum; inconclusive = response in the unintended direction; inactive = score below 0.9.

Each compound was assayed against rat Peripheral-type Benzodiazepine Receptor (PBR), Tspo (gene 24230) (UniProt P16257) (assay: NVS_MP_rPBR: NovaScreen (NVS) Membrane Protein Assay for rat Peripheral-type Benzodiazepine Receptor (PBR) (AID 2283335)).
Sequence of rat Peripheral-type Benzodiazepine Receptor (PBR), Tspo (gene 24230) (P16257 whole entry, looked up): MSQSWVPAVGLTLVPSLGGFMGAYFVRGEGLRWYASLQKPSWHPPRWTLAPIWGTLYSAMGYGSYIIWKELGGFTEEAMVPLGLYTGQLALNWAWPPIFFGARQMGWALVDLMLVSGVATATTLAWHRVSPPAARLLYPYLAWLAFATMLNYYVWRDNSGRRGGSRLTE
Method in brief: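 Single-concentration duplicate screening at 25 uM preceded concentration-series retesting of actives. Binding of a specific radioligand to rat kidney membrane PBR was read by filtration radiodetection after 1 h, with plate-wise positive and negative controls.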
`Cc1ccc(O)c(C)c1` was tested, and the outcome was “inactive”. In the case of `OCC(O)CO`, the outcome is reported as “inactive”. For `Oc1ccc(C(c2ccc(O)cc2)(C(F)(F)F)C(F)(F)F)cc1`, the AC50 was 6.31 µM (active) and the outcome was “inactive”. In the case of `Cc1cc(-c2ccc(N)c(C)c2)ccc1N`, the AC50 is reported as 13.7 µM (active). `CCSC(=O)N(CC)C1CCCCC1` was tested, and the outcome was “inactive”. `Cc1ccccc1CO[C@@H]1C[C@@]2(C(C)C)CC[C@]1(C)O2` was tested, and the outcome was “inactive”. With `CC(C)(c1ccccc1)c1ccc(O)cc1` the outcome was “inactive”. For `CCC(C)(c1ccc(O)cc1)c1ccc(O)cc1`, the AC50 was 6.5 µM (active) and the outcome was “inactive”. `CCC(C)(CC)c1cc(NC(=O)c2c(OC)cccc2OC)on1` was tested, and the outcome was “inactive”. `CCOC(=O)C(O)(c1ccc(Cl)cc1)c1ccc(Cl)cc1` was tested, and the AC50 was 10 µM (active). In the case of `CO/C=C(/C(=O)OC)c1ccccc1COc1cccc(C(F)(F)F)n1`, the AC50 is reported as 0.189 µM (active). `CC(C)(O)C(=O)Nc1ccc([N+](=O)[O-])c(C(F)(F)F)c1` was tested, and the outcome was “inactive”. For `Cc1cc2c3c(c1)C(c1ccccc1)=N[C@@H](NC(=O)c1ccncc1)C(=O)N3CC2`, the AC50 was 9.63 µM (active).

These compounds were tested against Small conductance calcium-activated potassium channel protein 1 (Rattus norvegicus) (UniProt P70606) (assay: NVS_IC_rKCaCh: NovaScreen (NVS) Ion Channel Assay for rat Potassium Channel, Ca2+ Act., VI (KCaCh) (AID 2283336)).
Sequence of Small conductance calcium-activated potassium channel protein 1 (Rattus norvegicus) (P70606 whole entry, looked up): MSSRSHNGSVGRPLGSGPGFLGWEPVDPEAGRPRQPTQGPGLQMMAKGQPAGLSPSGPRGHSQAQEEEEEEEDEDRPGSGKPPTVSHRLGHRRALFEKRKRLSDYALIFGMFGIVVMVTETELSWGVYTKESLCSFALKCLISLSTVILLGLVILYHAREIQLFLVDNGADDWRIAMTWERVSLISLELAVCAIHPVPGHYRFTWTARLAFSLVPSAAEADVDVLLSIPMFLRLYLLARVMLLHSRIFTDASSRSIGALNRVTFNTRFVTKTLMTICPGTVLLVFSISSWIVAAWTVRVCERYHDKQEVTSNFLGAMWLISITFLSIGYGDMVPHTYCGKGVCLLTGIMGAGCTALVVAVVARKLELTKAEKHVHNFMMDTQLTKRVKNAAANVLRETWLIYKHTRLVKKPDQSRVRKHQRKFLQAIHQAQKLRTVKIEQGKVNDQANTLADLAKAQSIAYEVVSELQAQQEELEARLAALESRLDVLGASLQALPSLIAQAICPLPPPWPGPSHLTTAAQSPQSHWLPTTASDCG
Method in brief: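 Filter-based scintillation counting of radioligand bound to rat forebrain membrane preparations, measured 1 h after compound addition. Primary screen used 25 uM in duplicate, with concentration-response follow-up; signal decrease relative to DMSO marks activity.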
`COc1ccc(O)c(C(C)(C)C)c1` was tested, and the outcome was “inactive”. For `CC(C)(c1ccccc1)c1ccc(O)cc1`, the outcome was “inactive”. In the case of `O=C(NC(=O)c1cc(F)c(F)cc1Cl)Nc1cc(F)ccc1N1CCC(C(=O)O)CC1`, the outcome is reported as “inactive”. With `c1ccc(-c2ccccc2)cc1` the outcome was “inactive”.

What follows are compounds tested against bovine Gamma-Aminobutyric Acid Type A Receptor Agonist (GABAR Agonist), GABRA1 (gene 780973) (UniProt P08219) (assay: NVS_LGIC_bGABAR_Agonist: NovaScreen (NVS) Ligand-Gated Ion Channel Assay for bovine Gamma-Aminobutyric Acid Type A Receptor Agonist (GABAR Agonist) (AID 2283338)).
Sequence of bovine Gamma-Aminobutyric Acid Type A Receptor Agonist (GABAR Agonist), GABRA1 (gene 780973) (P08219 whole entry, looked up): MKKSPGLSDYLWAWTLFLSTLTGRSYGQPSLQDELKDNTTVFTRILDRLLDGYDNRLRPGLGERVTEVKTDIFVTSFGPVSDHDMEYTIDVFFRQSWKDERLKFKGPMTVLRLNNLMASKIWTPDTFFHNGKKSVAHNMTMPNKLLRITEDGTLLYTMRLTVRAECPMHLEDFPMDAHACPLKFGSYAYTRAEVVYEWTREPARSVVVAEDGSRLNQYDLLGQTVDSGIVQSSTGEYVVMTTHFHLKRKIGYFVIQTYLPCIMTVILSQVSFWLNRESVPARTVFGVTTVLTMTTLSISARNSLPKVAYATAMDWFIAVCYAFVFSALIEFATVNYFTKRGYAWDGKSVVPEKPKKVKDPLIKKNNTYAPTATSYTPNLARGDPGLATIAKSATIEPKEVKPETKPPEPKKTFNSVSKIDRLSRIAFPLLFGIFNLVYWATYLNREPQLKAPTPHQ
Description: NVS_LGIC_bGABAR_Agonist is a biochemical, single-readout assay that uses extracted gene-proteins from Bovine cerebellar membranes in a tissue-based cell-free assay. Measurements were taken 1 hour after chemical dosing in a 48-well plate.NVS_LGIC_bGABAR_Agonist is one of one assay component(s) measured or calculated from the NVS_LGIC_bGABAR_Agonist assay. It is designed to make measurements of radioligand binding, a form of binding reporter, as detected with scintillation counting signals by Filter-based radiodetection technology.Data from the assay component NVS_LGIC_bGABAR_Agonist was analyzed into 1 assay endpoint. This assay endpoint, NVS_LGIC_bGABAR_Agonist, was analyzed in the positive analysis fitting direction relative to DMSO as the negative control and baseline of activity. Using a type of binding reporter, gain-of-signal activity can be used to understand changes in the binding as they relate to the gene GABRA1. Furthermore, this assay endpoint can be referred to as a primary readout, because the performed assay has only produced 1 assay endpoint. To generalize the intended target to other relatable targets, this assay endpoint is annotated to the ion channel intended target family, where the subfamily is ligand-gated ion channel.
Binding assays used specific radioligands (tritiated, iodinated) with non-radioactive competitive displacement ligands in agonist or antagonist protocols (as indicated) and various reference compounds and inhibitors to titrate specific binding to receptors and transporters. Most enzyme assays (CYPs, kinases, phosphatases, proteases, HDACs) used recombinant protein and specific substrates (fluorescence mostly, some colorimetric and radioactive) and inhibitors, followed by a biochemical separation of substrate and product. All assays for the biochemical HTS were initially run in duplicate at a single concentration (10 uM for CYP450 assays and 25 uM for all others). […] Each assay was run with positive and negative controls, and concurrent controls on every plate. The follow-up (secondary) screen tested active chemical-pairs in concentration series, as well as a few additional assays not tested in the primary screen, some selected negative inactives, and several cases re-run in the concentration series for confirmatory purposes.
For `CCC(C)c1cc([N+](=O)[O-])cc([N+](=O)[O-])c1O` (stereo not given), the outcome was “inactive”. `CC#Cc1cc(C)nc(Nc2ccccc2)n1` was tested, and the outcome was “inactive”. With `CCCCCCCCCC[N+](C)(C)CCCCCCCCCC` the outcome was “inactive”. `NS(=O)(=O)C(F)(F)C(F)(F)C(F)(F)C(F)(F)C(F)(F)C(F)(F)C(F)(F)C(F)(F)F` was tested, and the outcome was “inactive”. In the case of `c1cc2ccc3cccc4ccc(c1)c2c34`, the outcome is reported as “inactive”. `O=C(O)C(F)(F)C(F)(F)C(F)(F)C(F)(F)C(F)(F)C(F)(F)C(F)(F)C(F)(F)C(F)(F)F` was tested, and the outcome was “inactive”.
